Screening results as filed in PubChem BioAssay.
ERa SRC1 pot – enhances coactivator binding to human estrogen receptor alpha; 1.3% of 86,000 active; P03372; coactivator binding (% of control), % at 25.6 µM; TR-FRET ERalpha-LBD/SRC-Cy5 coactivator binding, 2 h; 100 = basal binding, no effect; in the data active = activity above about 200%;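 note: binding measured in presence of low estradiol as agonist stimulus; 0% = peptide alone without receptor and 100% = receptor with peptide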
ERa coact inh – ER-alpha (human) coactivator binding inhibition; P03372; TR-FRET ER-alpha LBD / SRC-1 peptide, estradiol-bound; inhibition, % at 25.6 µM; 1.7% of 86,000 active; in the data active = inhibition above about 50%;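 note: 0% = receptor plus peptide control and 100% = peptide only without receptor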
MRP-1 activ – activates MRP-1 | AID 799 | viability increase, % at 10 µM | H69AR cells + doxorubicin, viability rescue, CellTiter-Glo | 0.61% of 140,000 active;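 active = viability gain under doxorubicin at or above a set limit, the compound median plus 3 SD, cut at about 4.7% in these data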;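 note: MRP-1 overexpressing cells given doxorubicin 25 µM after compound pretreatment; 18-22 h compound pretreatment then 72 h with doxorubicin before readout; 0% = doxorubicin-only wells and 100% = vehicle-treated cells without doxorubicin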
MRP resist rev – MRP-mediated drug resistance reversal; differential viability (reversal), % at 10 µM; 0.04% of 85,000 active; H69AR cells + 2 uM doxorubicin, CellTiter-Glo, 72 h;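 active = viability drop by adding the cancer drug above about 55%, with treated viability meeting a 40% cutoff, limit read from the data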;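 note: viability without doxorubicin minus viability with 2 µM doxorubicin for each compound; larger differential means the compound sensitizes cells more to doxorubicin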
Smad3 inh – Smad3 (human) transcription factor binding inhibition; TR-FRET Smad3/Dy647-FoxH1 peptide binding, europium anti-His; inhibition, % at 25 µM; 0.29% of 88,000 active; AID 630;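 active = compounds that reduce the energy-transfer binding signal between the protein and its labelled peptide by more than half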;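 note: 0% = Smad3 plus labelled peptide maximal FRET and 100% = peptide-only background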
ERb SRC1 inh – ER-beta (human) coactivator binding inhibition; Q92731; TR-FRET ER-beta LBD / SRC1-Cy5 peptide binding; receptor agonist-loaded with 1 µM estradiol; inhibition, % at 25.6 µM; 1.3% of 86,000 active;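 active = compounds whose percent inhibition of the receptor-coactivator binding signal exceeds about 50% in the single-dose screen, limit read from the data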;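 note: 0% = receptor plus peptide wells without compound and 100% = peptide-only wells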
Target sequence (Q92731 whole entry, looked up, the tested form may be a part): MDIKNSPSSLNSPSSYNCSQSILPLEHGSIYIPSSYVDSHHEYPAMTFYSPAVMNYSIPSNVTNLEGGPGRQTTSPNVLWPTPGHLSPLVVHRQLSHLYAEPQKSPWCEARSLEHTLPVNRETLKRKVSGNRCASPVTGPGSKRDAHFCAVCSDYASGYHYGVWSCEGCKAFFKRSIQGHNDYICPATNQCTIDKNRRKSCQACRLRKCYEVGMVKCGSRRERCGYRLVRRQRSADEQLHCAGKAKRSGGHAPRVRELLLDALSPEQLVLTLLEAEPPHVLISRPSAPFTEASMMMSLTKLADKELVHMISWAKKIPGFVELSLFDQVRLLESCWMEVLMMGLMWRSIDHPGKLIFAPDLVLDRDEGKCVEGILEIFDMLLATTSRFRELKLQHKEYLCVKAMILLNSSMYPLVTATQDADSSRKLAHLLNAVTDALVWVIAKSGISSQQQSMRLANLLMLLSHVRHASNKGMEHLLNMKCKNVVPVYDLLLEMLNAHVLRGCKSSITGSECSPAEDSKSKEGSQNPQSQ
* = called active by the depositor; x = not tested or not shown; [ ] = remark or other dose. This is a sample that favours compounds with a hit; in the whole collection about 2.9% have one here.

SMILES	ERa SRC1 pot	ERa coact inh	MRP-1 activ	MRP resist rev	Smad3 inh	ERb SRC1 inh
Cc1ccc(S(=O)(=O)NC(=O)c2cc(C)n(-c3ccccc3)c2C)cc1	x	x	-2	x	x	x
CCOC(=O)CSc1nnc(Cc2cc(=O)[nH]c(=O)[nH]2)n1-c1ccc(Cl)cc1	119	0	0	-4	5	96*[fluorescence artefact?]
C[N+]1(NCC[N@+]2(C)CCc3ccccc3C2)CCCCC1	x	x	x	x	95*	x
CCc1nnc(NC(=O)C2Cc3ccccc3CN2S(=O)(=O)c2cccs2)s1 (centres undefined)	80	55*	1	-2	0	27
CC(C)(CCC(C)(C)c1ccccc1)c1ccccc1	x	x	x	x	-3	x
CC1(C)COCN1COC1CCCCC1	x	x	x	x	-10	x
COc1ccc(OC)c(-c2cc(C(=O)Nc3c(C)nn(Cc4ccccc4Cl)c3C)no2)c1	114	6	5.5*	3	2	-3
CN(CC(=O)NCCc1ccc(Cl)cc1)S(=O)(=O)c1ccc2c(c1)c(=O)n(C)c(=O)n2C	105	-3	6.1*	4	0	-6
CCOc1cccc2cc(C(=O)Nc3cc(C)on3)c(=O)oc12	468*[fluorescence artefact?]	33	-1	6	-55	29
N[C@@](CC(=O)O)(Cc1ccccc1)C(=O)O	x	x	x	x	-4	x
Nc1nc2c(c(=O)[nH]1)CN(CCCN1CCOCC1)CN2	x	x	x	x	72*	x
COc1cc(NC(=O)c2cc3c(=O)n(C)c4ccccc4c3n2C)cc(OC)c1OC	330*	-23	-1	8	15	-5
COc1cc(C(=O)Nc2nnc(-c3sccc3C)s2)cc(OC)c1OC	476*	32	-1	-17	-276	31
Cc1csc(NC(=O)CCc2c(C)nc3cc(-c4ccc(Cl)cc4)nn3c2C)n1	x	x	0	x	x	x
Cc1cccc(OCC(=O)Nc2cccc(-c3nnc(-c4ccccc4)o3)c2)c1C	124	72*[fluorescence artefact?]	-1	-8	-4	44
CCOc1ccccc1-c1nc(-c2ccc(NC(=O)c3ccc(Br)o3)cc2)no1	384*	30	0	-11	1	21
Cc1csc2ncc(C(=O)Nc3ccccc3Cl)c(=O)n12	239*[fluorescence artefact?]	58*[fluorescence artefact?]	x	-13	23	65*[fluorescence artefact?]
COc1ccc(NC(=O)c2ccco2)cc1NC(=O)c1ccco1	113	11	-3	4	5	2
COC(=O)c1ccsc1NC(=O)CSc1nnnn1-c1ccccc1SC	263*[fluorescence artefact?]	-19	-1	0	10	-9
CN(CC(=O)O)CC(=O)O	x	x	x	x	0	x
COc1ccc(NC(=O)CCC(=O)Nc2nnc(C(F)(F)F)s2)c(OC)c1	94	-6	-1	1	20	-2
CCc1cccc2c(C(=O)Cn3nnc(-c4ccc(OC)c(OC)c4)n3)c[nH]c12	103	62*	0	-9	9	27
COc1ccccc1-c1nc2s/c(=C\c3cccs3)c(=O)n2n1	43	67*[fluorescence artefact?]	-1	9	7	39
CN1CCc2nc(SCC(=O)Nc3ccc(F)cc3)c(C#N)cc2C1	38	83*	0	7	15	49
O=C(Nc1nc2c(Cl)cccc2s1)c1ccc(Br)o1	535*[fluorescence artefact?]	-82	2	7	-7	-8
SMILES	ERa SRC1 pot	ERa coact inh	MRP-1 activ	MRP resist rev	Smad3 inh	ERb SRC1 inh
CCOC(=O)[C@]1(CC(=O)O)CCCC1=O	x	x	x	x	10	x
COc1ccc(-c2ccc(=O)n(CC(=O)NCc3ccco3)n2)cc1	106	10	-2	-3	-8	9
Cn1c(SCC(=O)Nc2nccs2)nnc1-c1ccc(S(=O)(=O)N2CCCC2)cc1	41	11	-3	1	1	5
CCOc1ccc2nc(NC(=O)CSc3nc4ccccc4c(=O)n3Cc3ccco3)sc2c1	138	17	-1	-2	5	53*[fluorescence artefact?]
Cc1c(C(=O)OCC(C)C)[nH]c2c1C(=O)CC(c1ccco1)C2 (centres undefined)	96	38	-5	-18	15	36
COc1cccc(Nc2nc3ccccc3nc2-n2nc(C)cc2C)c1	105	-1	5.6*	-2	15	34
COc1ccc(/C=N/n2cc(-c3ccc(OC)cc3)nc2N)cc1	37	77*[fluorescence artefact?]	-2	-19	2	23
Cc1cc(NC(=O)c2ccc(Cl)cc2)no1	118	-6	0	-3	3	-6
Nc1cc(-c2nn[nH]n2)ccc1F	59	43	-4	-17	9	60*[fluorescence artefact?]
O=C(O)C1CCCCC1C(=O)NCCc1ccc(Cl)cc1 (centres undefined)	128	1	2	-3	1	-7
O=C(Nc1sc2c(c1C(=O)NCc1ccco1)CCCC2)c1ccc2c(c1)OCO2	136	14	-2	3	-6	62*[fluorescence artefact?]
CCOC(=O)c1c(C)nc(C)c(C(=O)OCC)c1-c1ccccc1	x	x	-2	x	x	x
Cc1ccc(S(=O)(=O)NCC(=O)OCC(=O)c2c(N)n(C)c(=O)n(C)c2=O)cc1	x	x	2	x	x	x
O=C1c2ccccc2-c2onc3ccc(NCCCn4ccnc4)c1c23	89	70*[fluorescence artefact?]	-8	-21	4	27
COc1cc(C(c2sc3nc(C)nn3c2O)N2CCN(c3ccccc3)CC2)cc(OC)c1OC (centres undefined)	107	83*[fluorescence artefact?]	1	6	3	-6
C=CCn1c(COc2ccc(Cl)cc2)nnc1SCC(=O)N/N=C/c1cccc(O)c1	x	x	3	x	x	x
CC(C)CCC(C)N=Cc1c(O)n(Cc2ccccc2)c(=O)c2ccccc12 (centres undefined)	108	2	0	-4	8	5
CC(/C=N/N1CCN(c2ccccn2)CC1)=C\c1ccccc1	x	x	5.0*	x	x	x
Cc1nnc(NC(=O)CSc2nnc3scc(-c4ccc(C)c(C)c4)n23)s1	259*	-23	0	11	0	-15
COc1cccc2c1C(=O)c1c(O)c3c(c(O)c1C2=O)C[C@](O)(C(=O)CO)C[C@@H]3O[C@@H]1C[C@H](N)[C@@H](O)[C@H](C)O1	x	x	x	x	9	x
COc1ccccc1NC(=O)COc1ccc(C(=O)OCC(=O)N2CCCC2=O)cc1OC	349*[fluorescence artefact?]	-5	-1	-1	0	12
O=C1c2cc(S(=O)(=O)NCCCO)ccc2-c2ccc(S(=O)(=O)NCCCO)cc21	77	7	1	5	2	0
NC(=O)c1sc2nc3c(c(-c4ccc(Cl)cc4)c2c1N)CCCC3	252*[fluorescence artefact?]	11	-2	22	4	21
CN1CCN(Cc2nc3cccc4c3c([n+]2[O-])-c2ccccc2-4)CC1	x	x	x	x	6	x
N#CC(c1nc2ccccc2nc1N1CCCCC1)S(=O)(=O)c1ccc(Cl)cc1 (centres undefined)	231*[fluorescence artefact?]	18	x	-9	2	43
Cn1c(SCC(=O)Nc2ccc3c(c2)oc2ccccc23)nnc1-c1ccccc1	251*[fluorescence artefact?]	52*	-1	-8	11	31
